Among all 5,500 compounds or so, about 2,000 (36%) were called active. About 18% were inconclusive and are not listed. Rule as the data show it: active = normalized growth mostly below about 0.91 (no sharp cut-off); inconclusive = no clear call, values can overlap the other calls; inactive = mostly above about 0.92. Some of the results follow.
Experiment: chemical genetic growth profiling, strain panel (AID 1159580);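 also: tested at 20 µM; growth read once vehicle control cultures reached saturation at 30 °C; 1 = growth at the plate median or of vehicle wells; lower values mean less growth of the strain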
Conditions: S. cerevisiae deletion strains, growth OD
[1] = locus YAR019C, strain CDC15, active compounds read low
[2] = locus YBL105C, strain PKC1, active compounds read low
[3] = locus YBR135W, strain CKS1, active compounds read low
[4] = locus YBR136W, strain MEC1, active compounds read low
[5] = locus YBR160W, strain CDC28, active compounds read low
[6] = locus YDL017W, strain CDC7, active compounds read low
[7] = locus YDL028C, strain MPS1, active compounds read low
[8] = locus YDL101C, strain DUN1, active compounds read low
[9] = locus YDL108W, strain KIN28, active compounds read low
[10] = locus YDL132W, strain cdc53, active compounds read low
[11] = locus YDL214C, strain PRR2, active compounds read low
[12] = locus YDR052C, strain DBF4, active compounds read low
[13] = locus YDR054C, strain cdc34, active compounds read low
[14] = locus YDR226W, strain ADK1, active compounds read low
[15] = locus YDR477W, strain SNF1, active compounds read low
[16] = locus YER123W, strain YCK3, active compounds read low
[17] = locus YER133W, strain GLC7, active compounds read low
[18] = locus YFL009W, strain cdc4, active compounds read low
[19] = locus YFL029C, strain CAK1, active compounds read low
[20] = locus YFR003C, strain YPI1, active compounds read low
[21] = locus YFR019W, strain FAB1, active compounds read low
[22] = locus YFR028C, strain CDC14, active compounds read low
[23] = locus YGR040W, strain KSS1, active compounds read low
[24] = locus YGR052W, strain FMP48, active compounds read low
[25] = locus YGR092W, strain DBF2, active compounds read low
[26] = locus YHR030C, strain SLT2, active compounds read low
[27] = locus YHR079C, strain IRE1, active compounds read low
[28] = locus YHR082C, strain KSP1, active compounds read low
[29] = locus YHR205W, strain SCH9, active compounds read low
[30] = locus YIL147C, strain SLN1, active compounds read low
[31] = locus YJL095W, strain BCK1, active compounds read low
[32] = locus YJL128C, strain PBS2, active compounds read low
[33] = locus YJL157C, strain FAR1, active compounds read low
[34] = locus YJR016C, strain ILV3, active compounds read low
[35] = locus YJR066W, strain TOR1 (second series), active compounds read low
[36] = locus YJR066W, strain TOR1, active compounds read low
[37] = locus YKL048C, strain ELM1, active compounds read low
[38] = locus YKL067W, strain YNK1, active compounds read low
[39] = locus YKL101W, strain HSL1, active compounds read low
[40] = locus YKL193C, strain SDS22, active compounds read low
[41] = locus YKL203C, strain TOR2, active compounds read low
[42] = locus YLR113W, strain HOG1, active compounds read low
[43] = locus YLR133W, strain CKI1, active compounds read low
[44] = locus YLR403W, strain SFP1, active compounds read low
[45] = locus YML070W, strain DAK1, active compounds read low
[46] = locus YMR001C, strain CDC5, active compounds read low
[47] = locus YMR205C, strain PFK2 (second series), active compounds read low
[48] = locus YMR277W, strain FCP1, active compounds read low
[49] = locus YNL006W, strain LST8, active compounds read low
[50] = locus YNL020C, strain ARK1, active compounds read low
[51] = locus YNL161W, strain CBK1, active compounds read low
[52] = locus YNL183C, strain NPR1, active compounds read low
[53] = locus YNL207W, strain RIO2, active compounds read low
[54] = locus YNL222W, strain SSU72, active compounds read low
[55] = locus YNL307C, strain MCK1 (second series), active compounds read low
[56] = locus YOL078W, strain AVO1, active compounds read low
[57] = locus YOL136C, strain PFK27, active compounds read low
[58] = locus YOR061W, strain CKA2, active compounds read low
[59] = locus YOR119C, strain RIO1, active compounds read low
[60] = locus YOR231W, strain MKK1, active compounds read low
[61] = locus YOR329C, strain SCD5, active compounds read low
[62] = locus YPL031C, strain PHO85, active compounds read low
[63] = locus YPL153C, strain RAD53, active compounds read low
[64] = locus YPL204W, strain HRR25, active compounds read low
[65] = locus YPL209C, strain IPL1, active compounds read low
[66] = locus YPL256C, strain CLN2, active compounds read low
[67] = locus YPR025C, strain CCL1, active compounds read low
[68] = locus YPR106W, strain ISR1, active compounds read low
[69] = locus YPR111W, strain DBF20, active compounds read low
[70] = strain NNK1, active compounds read low
[71] = strain TSCII, active compounds read low

Measured: normalized growth

ClC1=C(C=Nc2ccc(Cl)cc2)CSc2ccc(Cl)cc21
inactive: [1] 0.941 | [2] 0.926 | [3] 0.939 | [4] 0.926 | [5] 0.937 | [6] 0.933 | [7] 0.912 | [8] 0.945 | [9] 0.923 | [10] 0.936 | [11] 0.896 | [12] 0.943 | [13] 0.919 | [14] 0.914 | [15] 0.879 | [16] 0.83 | [17] 0.891 | [18] 0.924 | [19] 0.928 | [20] 0.94 | [21] 0.909 | [22] 0.935 | [23] 0.866 | [24] 0.905 | [25] 0.796 | [27] 0.862 | [28] 0.816 | [29] 0.812 | [30] 0.926 | [31] 0.881 | [32] 0.903 | [33] 0.886 | [34] 0.936 | [35] 0.91 | [36] 0.815 | [37] 0.941 | [38] 0.902 | [39] 0.893 | [40] 0.932 | [41] 0.884 | [43] 0.869 | [44] 0.836 | [45] 0.89 | [46] 0.927 | [47] 0.904 | [48] 0.933 | [49] 0.928 | [50] 0.883 | [51] 0.929 | [52] 0.841 | [53] 0.926 | [54] 0.947 | [55] 0.861 | [56] 0.937 | [57] 0.886 | [58] 0.843 | [59] 0.848 | [60] 0.924 | [61] 0.93 | [62] 0.87 | [63] 0.904 | [64] 0.893 | [65] 0.932 | [67] 0.935 | [68] 0.922 | [69] 0.923 | [70] 0.923 | [71] 0.93
active: [26] 0.74 | [42] 0.808 | [66] 0.843

O=[N+]([O-])c1ccc2oc(C(O)c3cccc(Cl)c3)cc2c1 (configuration not stated)
inactive: [1] 0.947 | [2] 0.948 | [3] 0.943 | [4] 0.957 | [5] 0.947 | [6] 0.949 | [7] 0.954 | [8] 0.937 | [9] 0.949 | [10] 0.936 | [11] 0.942 | [12] 0.953 | [13] 0.951 | [14] 0.952 | [15] 0.957 | [16] 0.94 | [17] 0.96 | [18] 0.945 | [19] 0.946 | [20] 0.948 | [21] 0.931 | [22] 0.949 | [23] 0.964 | [24] 1.05 | [25] 0.907 | [26] 1.08 | [27] 1.02 | [28] 1.06 | [29] 0.931 | [30] 0.96 | [31] 1.04 | [32] 0.91 | [33] 0.932 | [34] 0.954 | [35] 0.93 | [36] 1.09 | [37] 0.93 | [38] 0.942 | [39] 0.934 | [40] 0.946 | [41] 1.03 | [42] 0.893 | [43] 0.935 | [44] 0.939 | [45] 0.94 | [46] 0.945 | [47] 0.944 | [48] 0.952 | [49] 0.954 | [50] 0.929 | [51] 0.956 | [52] 1.04 | [53] 0.944 | [54] 0.947 | [55] 0.925 | [56] 0.946 | [57] 0.95 | [58] 0.922 | [59] 0.992 | [60] 1.01 | [61] 0.948 | [62] 0.953 | [63] 0.955 | [64] 0.954 | [65] 0.946 | [66] 0.996 | [67] 0.953 | [68] 0.961 | [69] 0.948 | [70] 0.934 | [71] 0.944

Source: PubChem BioAssay AID1159580 (chemical genetic matrix, 2015)
